# Values joined by “and” are separate entries in the source; they are usually repeats but may differ in a detail not shown here. Identical values can stand only once. Results filed as inconclusive are left out. A call without a number means that no potency is given here. Active and inactive are the calls of the source. Calls follow the shape of the dose curve; as a rule, active = well fitted cell-killing curve with a large enough effect; inconclusive = small, poorly fitted or top-dose-only effect; inactive = no such curve, though single readings can be large or run the other way.
# Test: qHTS of pediatric cancer cell lines to identify multiple opportunities for drug repurposing: Primary screen for OHS-50 cells (AID 1347103); also: nearly all actives have a fitted effect of over 40% in size
# Conditions: OHS-50 osteosarcoma viability, CellTiter-Glo luminescence, 48 h; series mostly up to 57.3 µM
# Source text: Drug repurposing or repositioning has been offered as a strategy for drug development in oncology programs. This approach has special potential for childhood cancers and other rare or orphan diseases, where the expected return on new drug development has been a disincentive to pharmaceuticals.
# In this project we exploit the poly-pharmacology of drugs to discover new indications via phenotypic screening of a panel of 19 well-characterized cell lines derived from solid tumors seen in children and adolescents. The goal is to identify approved drugs with previously unrecognized anticancer properties that has the potential to reveal new mechanisms and biological processes involved in carcinogenesis or drug resistance. We employed a titration-based paradigm (quantitative high-throughput screening or qHTS), where all compounds were tested at multiple concentrations for their effect on cell viability. Concentration-response curves (CRCs) were derived directly from the primary screen, and both potency and efficacy values were used to identify compounds with robust bioactivity profiles. We screened the NIH Chemical Genomics Center (NCGC) Pharmaceutical Collection (NPC) and Mechanism Interrogation Plate (MIPE) small molecule collections of approved and investigational compounds against these cell lines; and measured metabolically active cells after 48 hours of compound treatment as a proxy for cell viability.
# Assay Submitter: Nathalia J. Martinez, National Center for Advancing Translational Sciences, National Institutes of Health, Rockville, MD, USA; email: natalia.martinez@nih.gov
# [1] Shen, M et al. Quantitative high-throughput phenotypic screening of pediatric cancer cell lines identifies multiple opportunities for drug repurposing. Oncotarget 2017 Dec 19;9(4):4758-4772. PMID 29435139.
# The cells were obtained from University of North Carolina (UNC), Pediatric Preclinical Testing Program (PPT), and Coriell Institute (CI).
# qHTS cell viability assay:
# Cells were assayed in growth media at a density of 500-1,000 cells/well. Five microliters of cells were dispensed into 1,536-well, white, solid-bottom, TC-treated plates (Greiner Bio One) using a multidrop dispenser and incubated at 37 degrees C, 5% CO2, under a humidified atmosphere for 5 hours. Twenty-three nanoliters of compounds and controls (neutral control DMSO or positive control bortezomib at final concentration of 2.3 µM) were subsequently transferred by Kalypsys pintool. For primary screens, the MIPE collection was tested at 11-point dilutions (final concentrations range from 0.78 nM to 46 µM) and the NPC collection at 8-point dilutions (final concentrations range from 0.59 nM to 46 µM). Compounds tested in follow-up screens were assayed at 11-point dilutions. Cells were incubated for 48 hours, followed by addition of 3 µL of CellTiter-Glo (Promega). After a 15 min incubation at room temperature, samples were analyzed for luminescence intensity using a ViewLux High-throughput CCD imager equipped with clear filters.
# Potency is read from the fitted curve at half-maximal effect.
row,Structure (SMILES),Potency
1,COc1ccccc1OCC(O)COC(N)=O (stereo not given),inactive
2,Cc1nnc(C(=O)NC(C)(C)c2nc(C(=O)NCc3ccc(F)cc3)c(O)c(=O)n2C)o1,inactive
3,N[C@@H](C(=O)N[C@@H]1C(=O)N2C(C(=O)O)=C(Cl)CS[C@H]12)c1ccccc1,inactive
4,COc1ccc(C(=O)CC(=O)c2ccc(C(C)(C)C)cc2)cc1,inactive
5,CN1CCN(c2c(F)cc3c(=O)c(C(=O)O)cn(CCF)c3c2F)CC1,inactive
6,CC(=O)[C@H]1CC[C@H]2[C@@H]3CCC4=CC(=O)CC[C@]4(C)[C@H]3CC[C@]12C,19.3 µM (active)
7,O=S(=O)(c1cccc2cnccc12)N1CCCNCC1,inactive
8,Cc1ccnc2c1NC(=O)c1cccnc1N2C1CC1,inactive
9,CC(C)(C)C(=O)OCOP(=O)(COCCn1cnc2c(N)ncnc21)OCOC(=O)C(C)(C)C,6.17 µM (active) and 30.6 µM (active)
10,Cc1ncc([N+](=O)[O-])n1CCO,inactive
11,CCc1cc(C(N)=S)ccn1,inactive
12,Cn1nnc2c(C(N)=O)ncn2c1=O,inactive
13,COC(c1ccccc1)(c1ccccc1)[C@H](Oc1nc(C)cc(C)n1)C(=O)O,inactive
14,CC(C)(C#N)c1cc(Cn2cncn2)cc(C(C)(C)C#N)c1,inactive
15,COc1ccc2c(c1)c(CC(=O)OCC(=O)O)c(C)n2C(=O)c1ccc(Cl)cc1,inactive
16,CCCN[C@H]1CCc2nc(N)sc2C1,inactive
17,COc1ccc2cc3[n+](cc2c1OC)CCc1cc2c(cc1-3)OCO2,4.37 µM (active) and 7.69 µM (active)
18,O=C(O)c1ccc(-n2nc(-c3ccccc3O)nc2-c2ccccc2O)cc1,21.7 µM (active)
19,CC1=C(C(=O)O)N2C(=O)[C@@H](NC(=O)C(N)c3ccccc3)[C@H]2SC1 (stereo not given in full),inactive
20,COC(=O)Nc1nc2ccc(Sc3ccccc3)cc2[nH]1,1.23 µM (active) and 3.06 µM (active)

row,Structure (SMILES),Potency
1,COc1ncnc(NS(=O)(=O)c2ccc(N)cc2)c1OC,inactive
2,CN1CCCC(n2nc(Cc3ccc(Cl)cc3)c3ccccc3c2=O)CC1 (stereo not given),27.6 µM (active) and 968 nM (active)
3,S=P(N1CC1)(N1CC1)N1CC1,24.3 µM (active)
4,O=C(O)c1cc(=O)[nH]c(=O)[nH]1,inactive
5,CCCc1cc(C(N)=S)ccn1,inactive
6,COc1cnc(NS(=O)(=O)c2ccc(N)cc2)nc1,inactive
7,Cc1ccc(S(=O)(=O)N[C@@H](Cc2ccccc2)C(=O)CCl)cc1,19.3 µM (active)
8,COc1cc([C@@H]2c3cc4c(cc3[C@H](O)[C@H]3COC(=O)[C@H]23)OCO4)cc(OC)c1OC,30.9 nM (active) and 1 nM (active)
9,C[C@@H]1C[C@H]2[C@@H]3CCC4=CC(=O)C=C[C@]4(C)[C@@]3(Cl)[C@@H](O)C[C@]2(C)[C@@]1(OC(=O)c1ccco1)C(=O)CCl,15.5 µM (active) and 15.3 µM (active)
10,COc1ccc(-c2ccc3cc(C(=O)O)ccc3c2)cc1C12CC3CC(CC(C3)C1)C2,0.0153 µM (active)
11,NC(N)=NC(N)=NCCc1ccccc1,11 µM (active) and 3.85 µM (active)
12,O=S(=O)(O)CCS,inactive
13,CCOCC(O)COc1ccc(NC(=O)CC[S+](C)C)cc1 (stereo not given),inactive
14,CCOc1cc(N)c(Cl)cc1C(=O)NCC1CN(Cc2ccc(F)cc2)CCO1 (stereo not given),inactive
15,NC1(c2ccc(-c3nc4ccn5c(=O)[nH]nc5c4cc3-c3ccccc3)cc2)CCC1,344 nM (active) and 692 nM (active)
16,NC(=O)c1cccc(N)c1,inactive
17,CCn1cc(C(=O)O)c(=O)c2cc(F)c(N3CCN(C)CC3)cc21,inactive
18,OCc1ccc(-c2nn(Cc3ccccc3)c3ccccc23)o1,1.72 µM (active)
19,Nc1nc(=S)c2[nH]cnc2[nH]1,872 nM (active) and 1.72 µM (active)
20,CC1CC2C3CCC4=CC(=O)C=C[C@]4(C)[C@@]3(F)[C@@H](O)C[C@]2(C)[C@@]1(O)C(=O)CO (stereo not given in full),inactive
